# Where “and” joins values, the source holds several entries; their conditions need not be identical. Equal entries are not always repeated. A structure can be active in one record and inactive in another. Calls of active or inactive are those of the source. Rule for the calls: active = hit-call score of the fitted dose curve at least 0.9, where 1 is the maximum; inactive = score below 0.9.
# Assay: CCTE_Shafer_MEA_dev_spike_duration_mean: CCTE's Neural Network Formation Assay for Mean Spike Duration, Shafer Lab (AID 2284051);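 for AC50: potency for a decrease in mean network spike duration versus DMSO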
# Protocol: CCTE_Shafer_MEA_dev assay is conducted using Axion Biosystems 48 well microelectrode array (MEA) plates and Maestro recording system. Each well of the MEA plate contains a grid of 16 microelectrodes embedded in the culture surface. Electrically active cells, such as neurons, can be cultured over the electrodes, and electrical activity in these cells can be recorded extracellularly. The spontaneous firing of neurons is captured from each electrode on a microsecond timescale providing both temporally and spatially precise data. […] The CCTE_Shafer_MEA_dev assay uses primary cultures of rat cortical neurons. Recordings are made on days post-plating 5, 7, 9 and 12. As these cultures mature over time, neural networks develop functional activity and form cohesive networks in which electrical activity can be highly coordinated. CCTE_Shafer_MEA_dev_spike_duration_mean is 1 of 19 assay components of the CCTE_Shafer_MEA_dev assay. It measures the average duration of network spikes (temporally-clustered groups of action potential firing across multiple electrodes) during a recording in a microelectrode array (MEA) using Axion Biosystems Maestro 768 channel amplifier with the AxIS adaptive spike detector. To collapse across multiple recordings made on days post-plating 5, 7, 9 and 12, the trapezoidal area-under-the-curve of the component is calculated.Data from the assay component CCTE_Shafer_MEA_dev_spike_duration_mean was analyzed into 1 assay endpoint. This assay endpoint, CCTE_Shafer_MEA_dev_spike_duration_mean, was analyzed in the negative analysis fitting direction relative to DMSO as the negative control and baseline of activity. Using a type of functional reporter, gain or loss-of-signal activity can be used to understand electrical activity.
# On the day prior to culture, each well was coated thoroughly with 150 uL of 0.05% polyethyleneimine (PEI, Sigma Cat P3143) in 50 mM HEPES (Sigma Cat H7523) at a pH of 8. The plate was incubated at 37C for one hour. PEI was rinsed out with 500 uL of sterile water three times. Plates were stored at 4C until the day of culture. This culture was plated at a seeding density of 1.5 x 10^5 cells/well on a 48-well MEA plate, prepared as described above. Cells were administered via a 25 uL media/laminin ([…]; Sigma Cat L2020-1MG) drop directly onto the microelectrode array, as adding the cells with the laminin results in better attachment than pre-coating with laminin. After 2 hours, an additional 475 uL of cortical media was added and the cells returned to the incubator. Exposure starts at day 0 of plating and is continued over twelve days of network development until the experiment is terminated. Cells are fed with fresh medium on DIV 5 and 9, following the recordings on those days. The entire volume of media in the well is exchanged and any vehicle or compound treatment is renewed. Complete details are found in OP-NHEERL/ISTD/SBB/TJS/2015-03-r0 (available on request, email shafer.tim@epa.gov). Measurement of the electrical activity is non-invasive, and recordings can be made from the same plate over multiple different days of the culture. In cortical neurons, this allows for the measurement of extracellular action potentials over the period during which networks form in the MEA plate.
SMILES,outcome,AC50
O=C(Nc1ccccc1-c1ccc(Cl)cc1)c1cccnc1Cl,inactive,4.26 µM (active)
COP(=S)(OC)Oc1ccc([N+](=O)[O-])c(C)c1,inactive,–
CO/N=C(/C1=NOCCO1)c1ccccc1Oc1ncnc(Oc2ccccc2Cl)c1F,–,856 nM (active) and 904 nM (active)
Cc1c(COC(=O)[C@@H]2[C@H](/C=C(\Cl)C(F)(F)F)C2(C)C)cccc1-c1ccccc1,–,2.33 µM (active) and 2.32 µM (active)
CCNC(=O)NC(=O)C(C#N)=NOC,inactive,–
CN/C(=N\[N+](=O)[O-])NCc1cnc(Cl)s1,inactive,–
CCOC(=O)C(C)OC(=O)c1cc(Oc2ccc(C(F)(F)F)cc2Cl)ccc1[N+](=O)[O-] (stereo not drawn),inactive,–
CCCN(CC)CC1COC2(CCC(C(C)(C)C)CC2)O1 (stereo not drawn),–,0.275 µM (active)
CS(=O)(=O)c1ccc(C(=O)C2C(=O)CCCC2=O)c([N+](=O)[O-])c1,inactive,–
CCOP(=O)(OCC)Oc1nc(Cl)c(Cl)cc1Cl,inactive,5.13 µM (active) and 2.98 µM (active)
O=C1C2CC=CCC2C(=O)N1SC(Cl)(Cl)Cl (stereo not drawn),inactive,9.85 µM (active)
CC1(C)C(C(=O)OC(C#N)c2cccc(Oc3ccccc3)c2)C1(C)C (stereo not drawn),–,16.2 µM (active)
C=C(C)CN(CC)c1c([N+](=O)[O-])cc(C(F)(F)F)cc1[N+](=O)[O-],–,13.2 µM (active)
COP(=O)(OC)O/C(C)=C/C(=O)N(C)C,inactive,–
CC(C)=CC1C(C(=O)OCc2coc(Cc3ccccc3)c2)C1(C)C (stereo not drawn),inactive,–
CCN(CC)c1nc(C)cc(OP(=S)(OC)OC)n1,–,50 µM (active)
CC1(C)C(C=C(Cl)Cl)C1C(=O)OC(C#N)c1cccc(Oc2ccccc2)c1 (stereo not drawn),inactive,6.93 µM (active)
N#CN=C1SCCN1Cc1ccc(Cl)nc1,inactive,–
CCSC(=O)N1CCCCCC1,inactive,–
COP(=S)(OC)SCn1nnc2ccccc2c1=O,–,27.2 µM (active)
CC(C)(C)C(=O)C(Oc1ccc(Cl)cc1)n1cncn1 (stereo not drawn),–,40.2 µM (active)
CNC(=O)Oc1cccc2ccccc12,inactive,–
CS(=O)(=O)c1cc(C(F)(F)F)ccc1C(=O)c1cnoc1C1CC1,inactive,–
COC(=O)N(C(=O)N1CO[C@@]2(C(=O)OC)Cc3cc(Cl)ccc3C2=N1)c1ccc(OC(F)(F)F)cc1,–,15 µM (active)

# — PubChem BioAssay (EPA / NIEHS)
